From PubChem BioAssay (NCI) come the findings set out here.

Molecules are shown by their SMILES. The panel holds about 83,000 compounds, 20% with a hit somewhere; the sample as a whole holds those more often.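 Cells were grown in 96-well plates and exposed to the test compound at a single concentration for 48 hours; results are reported as percent growth, with values below 10 considered active.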 The source made the active and inactive calls.

This assay concerns SNB-75 CNS. Kind of assay: NCI-60 one-dose screen, 48 h (100 = growth as untreated, 0 = no growth, -100 = all killed). To be noted: 10 µM. The method, then:
Growth inhibition of the SNB-75 human tumor cell line is measured as a screen for anti-cancer activity. Cells are grown in 96 well plates and exposed to the test compound for 48 hours. Compounds are tested at a single concentration, which is 10^-5 M for most compounds. The reported endpoint is percent growth (GI% or GIPRCNT), where numbers from 0 - 100% represent growth inhibition, and numbers from -100% - 0 represent cell death. For example, a value of 40 represents 60% growth inhibition. A value of 0 means no net growth occurred over the course of the experiment. A value of -40 indicates 40% of cells at the beginning of the experiment died by the end of the experiment. A value of -100 means all cells are dead at the end of the experiment.
NCI-60 Human Tumor Cell Lines Screen was performed using the standard one-dose NCI protocol, which is described in more detail at https://dtp.cancer.gov/discovery_development/nci-60/default.htm.
Compounds with GIPRCNT values below 10 were considered active. Activity score was based on GIPRCNT using the following formula: […]
Score is 0 for GIPRCNT values of 100 or above, 50 for GIPRCNT values of 0, and 100 for GIPRCNT values of -100.
`CC12OOC(C)(OO1)C2CCC(=O)NCCNc1ccnc2cc(Cl)ccc12` (stereo not given): the growth is 101% (inactive).
As for `Cc1c2oc3c(C)ccc(C(=O)N[C@@H]4C(=O)N[C@H](C(C)C)C(=O)N5CCC[C@H]5C(=O)N(C)CC(=O)N(C)[C@@H](C(C)C)C(=O)OC4C)c3nc-2c(C(=O)N[C@@H]2C(=O)N[C@H](C(C)C)C(=O)N3CC(=O)C[C@H]3C(=O)N(C)CC(=O)N(C)[C@@H](C(C)C)C(=O)OC2C)c(N)c1=O` (stereo not given in full), the figure is -70.6% (active).
As for `O=C(/C=C/c1ccc(Br)cc1)c1nc2ccccc2n1Cc1ccc(Br)cc1`, the figure is 45% (inactive); as for `C[C@H]1[C@H](OC(=O)CCC(=O)Nc2cnccn2)O[C@@H]2OC3(C)CC[C@H]4[C@H](C)CC[C@@H]1[C@@]24OO3`, 72.6% (inactive).
As to `CC(C)N=C([Se])NC(=O)c1ccccc1`, the growth is -49.5% (active).
As for `CC[C@]12C=CCN3CC[C@@]4(c5ccc(OC)cc5N(C)[C@H]4[C@@](O)(C(=O)OC)[C@@H]1OC(=O)CCCC[P+](c1ccc(OC)cc1)(c1ccc(OC)cc1)c1ccc(OC)cc1)[C@@H]32`, the figure is -95.4% (active); as for `O=C(NCCCCC(c1ccc(F)cc1)c1ccc(F)cc1)Nc1ccc([N+](=O)[O-])c(C(F)(F)F)c1`, -9.8% (active); as for `CC(=C\C(=O)Oc1ccc2c3c1OC1C(O)CCC4(O)C(C2)N(CC2CCC2)CCC314)/C=C1\CCCc2ccccc21` (stereo not given), 59.8% (inactive).
In the case of `O=C(/C=C/c1cccc(Br)c1)c1nc2ccccc2n1Cc1ccc(Br)cc1`, the growth was 59.7% (inactive).
As for `C#CC[Se]C(=O)c1ccc2n[se]nc2c1`, the figure is 56.5% (inactive); as for `CC12CCC3(CCC(=O)NCCCNc4ccnc5cc(Cl)ccc45)[C@@](C)(OO[C@]3(C)O1)O2`, -4.41% (active); as for `CC(=O)Oc1ccccc1C(=O)[Se]C(=NC(C)C)NC(C)C`, -94.6% (active).
Regarding `CC1=C(C=O)C2=C(C)C3(CC3)[C@@](C)(O)C(=O)C2=C1`, the growth was 16.5% (inactive).
With `COC(=O)C[C@](O)(CCC(C)C)C(=O)O[C@@H]1C(OC)=C[C@]23CCCN2CCc2cc4c(cc2[C@H]13)OCO4`, the growth is -32.9% (active).
As for `CC[C@]12C=CCN3CC[C@@]4(c5ccc(OC)cc5N(C)[C@H]4[C@@](O)(C(=O)OC)[C@@H]1OC(=O)CCCC[P+](c1ccc(C)cc1)(c1ccc(C)cc1)c1ccc(C)cc1)[C@@H]32`, the figure is -87.6% (active).
As for `CCOP(=O)(CC(F)(F)C(F)(F)F)OCC`, the figure is 79.4% (inactive); as for `O=C([Se]C1C=CCCC1)c1ccc(C(=O)[Se]C2C=CCCC2)s1` (stereo not given), -77.6% (active).
Regarding `CC1=C2C(=C[C@@](C)(COP(=O)(Oc3ccccc3)Oc3ccccc3)[C@@H]2O)C(=O)[C@@](C)(O)C12CC2`, the growth is -94% (active).
As for `C#CCCCN(CCNc1ccnc2cc(Cl)ccc12)C(=O)CCC(=O)O[C@@H]1O[C@@H]2OC3(C)CC[C@H]4[C@H](C)CC[C@@H]([C@H]1C)[C@@]24OO3`, the figure is 67% (inactive); as for `O=C(/C=C/c1ccc(F)cc1)c1nc2ccccc2n1Cc1ccc(Br)cc1`, 44.5% (inactive); as for `CC12OOC(C)(OO1)C2CCC(=O)OCCNc1ccnc2cc(Cl)ccc12` (stereo not given), 90.5% (inactive).
`CC12OOC(C)(OO1)C2CCC(=O)NCCCNc1ccnc2cc(Cl)ccc12` (stereo not given): the growth is 103% (inactive).
As for `CC(=O)Oc1ccccc1C(=O)NC([Se])=NC1CCCCC1`, the figure is -75.3% (active); as for `O=C(/C=C/c1ccc(Cl)cc1Cl)c1nc2ccccc2n1Cc1ccc(Br)cc1`, 50.4% (inactive); as for `C[C@H]1[C@H](OC(=O)CCC(=O)N(CCCc2cn(-c3ccc([N+](=O)[O-])cc3)nn2)CCNc2ccnc3cc(Cl)ccc23)O[C@@H]2OC3(C)CC[C@H]4[C@H](C)CC[C@@H]1[C@@]24OO3`, 89.2% (inactive).
As for `O=C(/C=C/c1ccccc1Cl)c1nc2ccccc2n1Cc1ccc(F)cc1`, the figure is 6.88% (active); as for `CC1=C(CCC=O)C2=C(C)C3(CC3)[C@@](C)(O)C(=O)C2=C1`, -96.9% (active); as for `O=C(/C=C/c1ccc(Cl)cc1Cl)c1nc2ccccc2n1Cc1ccc(F)cc1`, 38.6% (inactive).
As for `CC[C@]12C=CCN3CC[C@@]4(c5ccc(OC)cc5N(C)[C@H]4[C@@](O)(C(=O)OC)[C@@H]1OC(=O)CCC[P+](c1ccc(C)cc1)(c1ccc(C)cc1)c1ccc(C)cc1)[C@@H]32`, the figure is -61.2% (active); as for `CC(C)C[C@H](NC(=O)CNC(=O)C[C@H]1O[C@@H]2OC3(C)CC[C@H]4[C@H](C)CC[C@@H]([C@H]1C)[C@@]24OO3)B(O)O`, -15.7% (active).
For the compound `O=C(/C=C/c1ccc(Cl)cc1)c1nc2ccccc2n1Cc1ccc(F)cc1`, the growth was 60.9% (inactive).
As for `COC(=O)C[C@](O)(CCC(C)C)C(=O)O[C@H]1C(OC)=C[C@@]23CCCN2CCc2cc4c(cc2[C@@H]13)OCO4`, the figure is -48.8% (active); as for `O=C(/C=C/c1cccc(Br)c1)c1nc2ccccc2n1Cc1ccc(F)cc1`, 32.9% (inactive); as for `COc1ccc(OC)c(/C=C/C(=O)c2nc3ccccc3n2Cc2ccc(F)cc2)c1`, 15.4% (inactive).
Turning to `COCCOCCOCCOc1ccc(-n2cc(-c3ccc(O[C@H]4O[C@@H]5OC6(C)CC[C@H]7[C@H](C)CC[C@@H]([C@H]4C)[C@@]57OO6)cc3)nn2)cc1`, the growth was 66.5% (inactive).
As for `O=C(/C=C/c1ccco1)c1nc2ccccc2n1Cc1ccc(Br)cc1`, the figure is 33.6% (inactive); as for `CC[C@]12C=CCN3CC[C@@]4(c5ccc(OC)cc5N(C)[C@H]4[C@@](O)(C(=O)OC)[C@@H]1OC(=O)CCCC[P+](C1CCCCC1)(C1CCCCC1)C1CCCCC1)[C@@H]32`, -81.4% (active); as for `CC(C)N=C([Se])NC(=O)c1cccs1`, -28.6% (active).
As for `COP(=O)(CC(F)(F)C(F)(F)F)OC`, the figure is 87.5% (inactive).
As to `CCOC(=O)C1=C(Nc2ccccc2)C(=O)OC12C(=O)Nc1ccccc12` (stereo not given), the growth is 80.6% (inactive).
